Rows were chosen to be rich in hits. Some 3.5% of all compounds tested hit in one or more screens of this group.
UHRF1 MBD2 ctr = UHRF1 methyl-DNA binding inhibition. Q96T88. UHRF1 binding to methylated oligo, TR-FRET. inhibition, % at 4.4 µM. 0.75% of 370,000 active. AID 687016; in the data active = inhibition above about 21%;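 note: UHRF1 SRA domain binding a hemimethylated CpG hairpin DNA probe; 0% = median of test compound wells and 100% = reference inhibitor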
PG9 Ab binder = binds the HIV-1 gp120 antibody PG9 | TR-FRET gp120-PG9 antibody binding | inhibition, % at 6.7 µM | 0.43% of 360,000 active; in the data active = inhibition above about 8.5%
DNMT1 inh = inhibitors of human DNMT1. inhibition (reported as % activation of signal), % at 10 µM. 0.83% of 360,000 active. DNMT1 molecular beacon, Hinp1I cleavage, fluorescence. AID 588458. P26358; in the data active = inhibition above about 50%
Target sequence (P26358 504-1616 limits assumed): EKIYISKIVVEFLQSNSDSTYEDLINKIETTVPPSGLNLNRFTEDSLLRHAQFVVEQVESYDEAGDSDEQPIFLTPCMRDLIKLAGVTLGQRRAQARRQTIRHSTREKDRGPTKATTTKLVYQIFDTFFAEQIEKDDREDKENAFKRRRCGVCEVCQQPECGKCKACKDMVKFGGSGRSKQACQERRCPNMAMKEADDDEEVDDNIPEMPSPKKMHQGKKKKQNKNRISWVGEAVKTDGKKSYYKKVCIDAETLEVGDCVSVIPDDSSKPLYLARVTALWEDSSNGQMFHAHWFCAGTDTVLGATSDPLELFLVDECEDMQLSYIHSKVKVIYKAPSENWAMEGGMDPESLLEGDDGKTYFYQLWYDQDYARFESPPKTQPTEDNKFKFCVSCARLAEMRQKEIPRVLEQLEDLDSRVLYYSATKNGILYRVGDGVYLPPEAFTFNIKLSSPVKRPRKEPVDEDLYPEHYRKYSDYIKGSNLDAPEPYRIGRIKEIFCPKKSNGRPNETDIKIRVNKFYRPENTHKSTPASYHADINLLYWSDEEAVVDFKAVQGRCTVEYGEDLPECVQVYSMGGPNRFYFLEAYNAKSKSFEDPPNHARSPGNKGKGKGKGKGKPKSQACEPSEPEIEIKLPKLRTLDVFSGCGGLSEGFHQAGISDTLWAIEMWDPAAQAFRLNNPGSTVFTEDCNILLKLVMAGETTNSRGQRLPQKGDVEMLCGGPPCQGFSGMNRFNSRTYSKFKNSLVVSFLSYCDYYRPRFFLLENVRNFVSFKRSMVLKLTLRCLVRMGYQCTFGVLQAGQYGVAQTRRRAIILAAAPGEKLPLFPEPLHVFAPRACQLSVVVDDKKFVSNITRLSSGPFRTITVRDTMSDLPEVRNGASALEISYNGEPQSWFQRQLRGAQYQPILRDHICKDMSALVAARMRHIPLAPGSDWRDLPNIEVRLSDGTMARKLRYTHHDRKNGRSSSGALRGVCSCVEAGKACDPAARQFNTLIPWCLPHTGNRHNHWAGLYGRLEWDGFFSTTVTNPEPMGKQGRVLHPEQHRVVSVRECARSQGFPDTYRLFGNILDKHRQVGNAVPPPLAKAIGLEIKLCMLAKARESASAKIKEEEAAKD
LEDGF integ inh = blocks HIV-1 LEDGF/p75-dependent DNA integration; TR-FRET IN-LEDGF/p75 DNA integration, Eu/Cy5; inhibition, % at 3.7 µM; 0.64% of 370,000 active; AID 743269;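 active = inhibition above the screen-wide mean plus 3 SD, cut at about 13% in these data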;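 note: signal is the Cy5 over europium emission ratio at 671 and 618 nm; 0% = plate median of compound wells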
rCAG binder = molecules binding r(CAG) RNA repeats | 1.3% of 370,000 active | inhibition, % at 3 µM | r(CAG) RNA repeat, TO-PRO-1 dye displacement fluorescence | AID 651821;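 active = inhibition above the plate cutoff, the mean of all test compounds on that plate plus 3 SD, cut at about 35% in these data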;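 note: 0% = DMSO alone and 100% = 100 µM mitoxantrone as full dye displacement; higher means more dye released from RNA so lower well fluorescence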
MBD2 DNA inh = blocks human MBD2 binding to methylated DNA; TR-FRET, MBD2 binding to methylated oligonucleotide; inhibition, % at 4.4 µM; 0.31% of 370,000 active; AID 686964; in the data active = inhibition above about 13%
IN multimer act = HIV-1 integrase multimerization activation, counter-screen; shares compounds with LEDGF integ inh; TR-FRET HIV-1 integrase multimerization, biochemical; activation, % at 7.7 µM; 17% of 2,000 active; AID 1053131; in the data active = activation above about 8.9%
TRFRET interf = optically interferes with TR-FRET readout in LEDGF counter-screen; shares compounds with LEDGF integ inh; TR-FRET optical interference counterscreen, HIV-1 IN multimerization; inhibition, % at 7.7 µM; 2,000 tested, under 10 active;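 active = inhibition above the mean over all tested compounds plus 3 SD, which no compound reached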;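 note: 0% = integrase with antibodies and DMSO and 100% = antibodies without integrase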
LEDGF integ conf = LEDGF/p75-dependent HIV-1 integration inhibition, confirmation; shares compounds with LEDGF integ inh; TR-FRET LEDGF/p75-dependent HIV-1 integration, biochemical; inhibition, % at 3.7 µM; 36% of 2,000 active; in the data active = inhibition above about 14%
Numbers without * were called inactive.

What do the screens show for `O=C(COC(=O)c1cc(S(=O)(=O)N2CCOCC2)ccc1Cl)NC1CCCCC1`?
UHRF1 MBD2 ctr: 4.4; PG9 Ab binder: 4.1; DNMT1 inh: 3.2; LEDGF integ inh: 19.3*; rCAG binder: 1.4; MBD2 DNA inh: -5.6; IN multimer act: 0.5; TRFRET interf: -1.8; LEDGF integ conf: -0.8

What do the screens show for `N#Cc1nc(-c2ccccc2F)oc1NCc1ccccc1`?
UHRF1 MBD2 ctr: 2.0; PG9 Ab binder: 2.1; DNMT1 inh: -0.8; LEDGF integ inh: 14.2*; rCAG binder: 0.3; MBD2 DNA inh: -0.6; IN multimer act: 0.4; TRFRET interf: -1.8; LEDGF integ conf: -3.8

How did COC(=O)c1csc(C2OC(CO)C(O)C2O)n1 (configuration not stated) do in these assays?
UHRF1 MBD2 ctr: 1.6; PG9 Ab binder: 1.4; DNMT1 inh: -0.3; LEDGF integ inh: -3.1; rCAG binder: 2.1; MBD2 DNA inh: 1.6

What do the screens show for `COc1cccc(CNS(=O)(=O)c2ccc(-n3cnnn3)c(C)c2)c1`?
UHRF1 MBD2 ctr: 3.7; PG9 Ab binder: 0.8; DNMT1 inh: 2.1; LEDGF integ inh: 0.0; rCAG binder: 1.4; MBD2 DNA inh: 2.5

Results for CCOc1cc(/C=C2/C(=O)N(c3ccccc3)N=C2C)ccc1OC(=O)c1ccco1 ?
UHRF1 MBD2 ctr: 18.3; PG9 Ab binder: -1.2; DNMT1 inh: -2.7; LEDGF integ inh: 25.4*; rCAG binder: 17.8; MBD2 DNA inh: 9.6; IN multimer act: 1.3; TRFRET interf: -4.8; LEDGF integ conf: 6.6

How did CCCC(=O)Nc1ccc(NC(=O)Cc2ccccc2)cn1 do in these assays?
UHRF1 MBD2 ctr: -1.5; PG9 Ab binder: -1.3; DNMT1 inh: 0.1; LEDGF integ inh: 1.1; rCAG binder: -4.5; MBD2 DNA inh: 2.9

Results for CC(=O)N1CCOc2ccc(S(=O)(=O)NCCc3ccc(Cl)cc3)cc21 ?
UHRF1 MBD2 ctr: -1.4; PG9 Ab binder: 3.3; DNMT1 inh: 1.3; LEDGF integ inh: 1.2; rCAG binder: 0.8; MBD2 DNA inh: -2.0

How did CC(NC(=O)Nc1ccc(O)cc1)(C(F)(F)F)C(F)(F)F do in these assays?
UHRF1 MBD2 ctr: -1.1; PG9 Ab binder: -1.8; DNMT1 inh: -5.9; LEDGF integ inh: 19.5*; rCAG binder: 1.2; MBD2 DNA inh: -7.3; IN multimer act: 4.2; TRFRET interf: -15.0; LEDGF integ conf: -4.0

Results for COc1ccc(-c2nc(SCc3ccc(C#N)cc3)[nH]c(=O)c2C#N)cc1 ?
UHRF1 MBD2 ctr: -0.9; PG9 Ab binder: -1.5; DNMT1 inh: -1.4; LEDGF integ inh: 0.3; rCAG binder: 11.6; MBD2 DNA inh: -3.8

Results for CC1Cc2ccccc2N1C(=O)COC(=O)c1cccc(Br)c1 (configuration not stated) ?
UHRF1 MBD2 ctr: -0.5; PG9 Ab binder: -0.7; DNMT1 inh: -8.4; LEDGF integ inh: -5.0; rCAG binder: 1.4; MBD2 DNA inh: -0.4

What do the screens show for `O=C(Nc1ccc2c(c1)OCO2)C1CCCN1C(=O)Nc1ccccc1` (configuration not stated)?
UHRF1 MBD2 ctr: 0.9; PG9 Ab binder: -0.3; DNMT1 inh: -5.5; LEDGF integ inh: -5.6; rCAG binder: -0.2; MBD2 DNA inh: 2.9

Results for CC(=O)NC(Cc1ccc(F)cc1)C(=O)NC1CCN(C(=O)NCc2ccccc2)CC1 (configuration not stated) ?
UHRF1 MBD2 ctr: 1.7; PG9 Ab binder: 0.0; DNMT1 inh: -0.4; LEDGF integ inh: -1.8; rCAG binder: -2.7; MBD2 DNA inh: 6.9

What do the screens show for `CC(C)OC(=O)CC(=O)CSc1nc(-c2ccc(F)cc2)cc(-c2ccccc2)c1C#N`?
UHRF1 MBD2 ctr: -1.3; PG9 Ab binder: 0.6; DNMT1 inh: 1.2; LEDGF integ inh: 1.5; rCAG binder: 15.6; MBD2 DNA inh: 3.6

Results for COc1ccc(-c2cnc(N)n2CC2CCCO2)cc1 (configuration not stated) ?
UHRF1 MBD2 ctr: 1.9; PG9 Ab binder: 2.8; DNMT1 inh: -1.0; LEDGF integ inh: 27.6*; rCAG binder: 8.8; MBD2 DNA inh: 8.3; IN multimer act: -0.5; TRFRET interf: 2.4; LEDGF integ conf: -5.0

How did Nc1cc(S(=O)(=O)N2CCCCC2)ccc1Oc1ccc(Cl)cc1 do in these assays?
UHRF1 MBD2 ctr: -1.4; PG9 Ab binder: -1.7; DNMT1 inh: -2.8; LEDGF integ inh: 40.0*; rCAG binder: -3.2; MBD2 DNA inh: -2.5; IN multimer act: -0.1; TRFRET interf: 0.5; LEDGF integ conf: -2.8

How did COc1cc(CCC(=O)NCc2ccc3c(c2)OCO3)cc(OC)c1OC do in these assays?
UHRF1 MBD2 ctr: 0.0; PG9 Ab binder: -0.9; DNMT1 inh: 6.2; LEDGF integ inh: 29.2*; rCAG binder: 1.4; MBD2 DNA inh: 8.1; IN multimer act: -0.1; TRFRET interf: 0.8; LEDGF integ conf: -5.0

How did COCCN1C(=O)N[C@@H](c2cccc(F)c2)C(C(=O)OC)=C1C do in these assays?
UHRF1 MBD2 ctr: -3.1; PG9 Ab binder: -0.6; DNMT1 inh: 6.9; LEDGF integ inh: 28.8*; rCAG binder: 1.1; MBD2 DNA inh: -2.1; IN multimer act: 1.4; TRFRET interf: -7.0; LEDGF integ conf: -4.5

What do the screens show for `O=c1cc(-c2ccc(O)cc2)oc2c(O)c(O)c(O)c(O)c12`?
UHRF1 MBD2 ctr: 17.7; PG9 Ab binder: -4.1; DNMT1 inh: 3.5; LEDGF integ inh: 41.3*; rCAG binder: 6.5; MBD2 DNA inh: 8.9; IN multimer act: 18.6*; TRFRET interf: -93.6; LEDGF integ conf: 92.3*

How did NC(=O)CC1Nc2cccc3cccc(c23)NC1=O (configuration not stated) do in these assays?
UHRF1 MBD2 ctr: -2.0; PG9 Ab binder: -19.3; DNMT1 inh: -22.4; LEDGF integ inh: 18.7*; rCAG binder: 6.2; MBD2 DNA inh: -2.3; IN multimer act: 35.3*; TRFRET interf: -125.7; LEDGF integ conf: 31.5*

Results for c1ccn2c(c1)nc1c2nc2ccccn21 ?
UHRF1 MBD2 ctr: -6.2; PG9 Ab binder: -8.8; DNMT1 inh: -4.3; LEDGF integ inh: 14.0*; rCAG binder: -0.9; MBD2 DNA inh: -7.2; IN multimer act: 4.9; TRFRET interf: -17.3; LEDGF integ conf: 3.0

What do the screens show for `O=C(CCCCCN1C(=O)C2C3C=CC(C3)C2C1=O)Nc1ccc2ncccc2c1` (configuration not stated)?
UHRF1 MBD2 ctr: -1.7; LEDGF integ inh: 22.1*; rCAG binder: 1.2; MBD2 DNA inh: -5.6; IN multimer act: 1.4; TRFRET interf: -7.0; LEDGF integ conf: 2.9

What do the screens show for `Nc1nc2c(Br)ccc(Br)c2cc1C(=O)NCc1cccc2ccccc12`?
UHRF1 MBD2 ctr: -5.0; PG9 Ab binder: 0.5; LEDGF integ inh: 0.9; rCAG binder: 11.7; MBD2 DNA inh: -3.0

Compound activity: PubChem BioAssay, several laboratories
